Test results reported in PubChem BioAssay (EPA / NIEHS).
Activity calls are given as the source filed them. How the source made its calls: active means hit-call score of the fitted dose curve at least 0.9, where 1 is the maximum; inactive means score below 0.9.

Assay: ATG_TCF_b_cat_CIS: Attagene CIS-FACTORIAL HepG2 Assay for human T-Cell-Factor with beta-catenin (TCF/b-cat) (AID 2282965)
Details: HepG2 TCF/beta-catenin cis-reporter transcription, actives raise or lower the signal
Experimental: ATG_CIS is a cell-based, multiplexed-readout assay that uses HepG2, a human liver cell line, with measurements taken at 24 hours after chemical dosing in a 24-well plate.ATG_TCF_b_cat_CIS is one of 52 assay component(s) measured or calculated from the ATG_CIS assay. It is designed to make measurements of mRNA induction, a form of inducible reporter, as detected with fluorescence intensity signals by Reverse transcription polymerase chain reaction (RT-PCR) and Capillary electrophoresis technology.Data from the assay component ATG_TCF_b_cat_CIS was analyzed into 1 assay endpoint. This assay endpoint, ATG_TCF_b_cat_CIS, was analyzed with bidirectional fitting relative to DMSO as the negative control and baseline of activity. Using a type of inducible reporter, measures of mRNA for gain or loss-of-signal activity can be used to understand the reporter gene at the transcription factor-level as they relate to the gene TCF7 and TCF7L2 and LEF1 and TCF7L1. Furthermore, this assay endpoint can be referred to as a primary readout, because this assay has produced multiple assay endpoints where this one serves a reporter gene function. To generalize the intended target to other relatable targets, this assay endpoint is annotated to the dna binding intended target family, where the subfamily is HMG box protein.
Human liver HepG2 cells are transiently transfected with multiple reporter transcription units (MRTUs) in 6-well plates using FuGene 6 reagent (Roche; 3 ml FuGene/1 mg DNA). The MRTU constructs are regulated by a cis-regulating element (promoter). […] A major difference between the CIS and TRANS system is that in CIS activities of endogenous TFs are measured, whereas the TRANS assay evaluates changes in activities of exogenous, chimeric NR-Gal4 proteins. […] At the end of 24 hour incubation, total RNA was isolated using TriZol reagent (Invitrogen). The isolated RNA is then reverse-transcribed using oligo(dT) primer and Mo-MLV reverse transcriptase (Invitrogen) with DNAse I (Ambion) treatment for 30 min. The one-tenth of the produced cDNA was amplified by PCR using Taq DNA polymerase (Invitrogen) and two reporter sequence-specific primers. The PCR products were fluorescently labeled by primer extension with 6-arboxyfluorescein (6-FAM) 5'-labeled reporter sequence-specific primer (2 min at 95 C, 20 s at 68 C and 10 min at 72 C) and these products were digested with 5U of HpaI (New England Biolabs) for 2h at 37 C. The fragments were purified using Qiaquick PCR columns (Qiagen), analyzed on an ABI 3130xL genetic analyzer (Applied Biosystems) with peak positions identified by using a set of X-rhodamine (ROX)-labeled MapMarker1000 molecular weight standards (BioVentures). The raw capillary electrophoresis data was processed using Attagraph software (Attagene).
With c1ccc(CCc2ccccc2)cc1 the outcome was “inactive”. In the case of c1ccc2cc(Nc3ccc(Nc4ccc5ccccc5c4)cc3)ccc2c1, the outcome is reported as “inactive”. For CCCCCCC(C)(C)S, the outcome was “inactive”. For C=C(C)[C@H]1CC=C(C)C(=O)C1, the outcome was “inactive”. With C=C(C)C(=O)OCCOCCOCCOC(=O)C(=C)C the outcome was “inactive”. With CCc1ccc(O)cc1 the outcome was “inactive”. With CCCCCCOC(=O)C(C)C the outcome was “inactive”. In the case of CCCOC(=O)c1c(Cl)c(Cl)c(Cl)c(Cl)c1C(=O)OCCC, the outcome is reported as “inactive”. For CS(=O)(=O)c1ccc(Cl)cc1, the outcome was “inactive”. For C=C(C)C(=O)OCCOC1CC2CC1C1C=CCC21 (stereo not given), the outcome was “inactive”. With ClC(c1ccccc1)(c1ccccc1)c1ccccc1 the outcome was “inactive”. For O=C(O)c1cc(C(=O)O)cc([N+](=O)[O-])c1, the outcome was “inactive”. For C=COCCOCCOC=C, the outcome was “inactive”. With COC(=O)c1cccnc1 the outcome was “inactive”. With CCCCCC(=O)CC the outcome was “inactive”. In the case of Cc1occc(=O)c1OC(=O)C(C)C, the outcome is reported as “inactive”. With CC1(C)O[C@@H]2[C@@H](CO[C@@]3(COS(N)(=O)=O)OC(C)(C)O[C@@H]23)O1 the outcome was “inactive”. In the case of N#Cc1cscn1, the outcome is reported as “inactive”. For O=C(O)c1cccnc1C(=O)O, the outcome was “inactive”. For CCC(=O)O[C@@H]1C[C@H]2CC[C@]1(C)C2(C)C, the outcome was “inactive”. With CCCCOCC the outcome was “inactive”. For CCOc1ccccc1O, the outcome was “inactive”. In the case of CC(=O)C(C)O (stereo not given), the outcome is reported as “inactive”. In the case of Nc1ccc2c(O)cc(S(=O)(=O)O)cc2c1, the outcome is reported as “inactive”. With CC(C)=CCCC(C)CC(=O)O (stereo not given) the outcome was “inactive”. In the case of Cc1ccc(C)o1, the outcome is reported as “inactive”. In the case of Cc1cc(S(=O)(=O)O)ccc1N=Nc1c(O)ccc2ccccc12, the outcome is reported as “inactive”. For COc1cc(Cl)c(OC)cc1N, the outcome was “inactive”. For CC/C=C\CC/C=C/CO, the outcome was “inactive”. For CCCC[O][Al]([O]CCCC)[O]CCCC, the outcome was “inactive”. In the case of CC(C)=CCCC(C)CCOC=O (stereo not given), the outcome is reported as “inactive”. In the case of CCCCSCCCC, the outcome is reported as “inactive”. For CC(C)C[C@H](NC(=O)OCC1c2ccccc2-c2ccccc21)C(=O)O, the outcome was “inactive”. In the case of CC1=CC[C@@]23C[C@@H]1C(C)(C)[C@@H]2CC[C@H]3C, the outcome is reported as “inactive”. In the case of CN1C(=O)c2ccccc2C1=O, the outcome is reported as “inactive”. In the case of CCCCCCCCCCCCCC(=O)OCC(O)CO (stereo not given), the outcome is reported as “inactive”. With CCOC(=O)CC(C)O (stereo not given) the outcome was “inactive”. With Cc1cc(=O)oc2cc(N(C)C)ccc12 the outcome was “inactive”. With CC1CCC(C(C)C)C(O)C1 (stereo not given) the outcome was “inactive”. In the case of CCCCCCC(C)Nc1ccc(Nc2ccccc2)cc1 (stereo not given), the outcome is reported as “inactive”.
